Values joined by “and” are separate entries in the source; they are usually repeats but may differ in a detail not shown here. Equal values may be shown once. The panel holds about 83,000 compounds, 20% with a hit somewhere; the sample as a whole holds those more often.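 In brief: 96-well plates, 48 h treatment, single concentration, percent growth endpoint.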 Values without a mark were called inactive. Active and inactive are the calls of the source. The calls were made as follows: active = growth percent below 10; inactive = the rest.

Holding throughout (test): NCI-60 one-dose screen, 48 h (100 = growth as untreated, 0 = no growth, -100 = all killed)
What all share (conditions): 10 µM

The test system of assay [1] is SR leukemia.
The test system of assay [2] is RPMI-8226 leukemia.
The test system of assay [3] is OVCAR-8 ovarian.
Assay [4] relates to OVCAR-5 ovarian.
In assay [5] the test system is OVCAR-4 ovarian.
Assay [6] has as its system SK-OV-3 ovarian.
Assay [7] concerns IGROV1 ovarian.
Assay [8] has as its system HS 578T breast.
The subject of assay [9] is NCI/ADR-RES ovarian.
Assay [10] relates to T-47D breast.
Assay [11] relates to BT-549 breast.
In assay [12] the test system is MDA-MB-435 melanoma.
Assay [13] concerns SW-620 colon.
In assay [14] the test system is MCF7 breast.
For assay [15], the system named is HCT-116 colon.
Assay [16] relates to HCC-2998 colon.
Assay [17] has as its system KM12 colon.
Assay [18] has as its system MDA-MB-468 breast.
Assay [19] relates to OVCAR-3 ovarian.

In the case of `CC(C)Sc1nc(NC2CC2)c(C#N)c(-c2ccccc2)n1`, the growth in assay [1] is 99.8%; in assay [2], 94.2%; in assay [3], 30.8%; in [4] it was 92%; in assay [5] it was 27.6%; in [6], 88.8%. Further, the growth in assay [7] is 74%; in [8], 71.7%; in assay [9] it was 57.6%; in [10] it was 92.7%; in assay [11], 91.2%; in assay [12], 98.6%. The growth in assay [13] is 100%; in assay [14], 88.1%; in assay [15], 46.7%; in assay [16], 97%; in assay [17], 94.7%; in [18] it was 80.4% and 99.9%.
For `Cc1ccc(CNC(=O)Cc2ccc3c(c2)CN(C2CCC(=O)NC2=O)C3=O)cc1` (stereo not given), the growth in assay [1] is 38.7%; in assay [2] it was 30.3%; in [3], 1.57% (active); in [4] it was 29.5%; in assay [5], 0.757% (active); in assay [6], 18.4%. Besides, the growth was 2.34% (active) in assay [7]; 6.03% (active) in [19]; -15.4% (active) in assay [8]; -4% (active) in assay [10]; 13.7% in assay [12]; 4.15% (active) in assay [13]. Moreover, the growth in [14] is 15.1%; in [15] it was 65.2%; in assay [16] it was -23.5% (active); in [17], 1.17% (active).
For the compound `CC1=N/C(=C\c2ccc(N(C)C)cc2)C(=O)N1CCc1ccc(S(N)(=O)=O)cc1`, the growth in [1] was 86.4%; in assay [2] it was 87.1%; in [3], 97.9%; in assay [4] it was 116%; in [5], 99.7%; in [6], 95.3%. Further, the growth is 103% in assay [7]; 91.6% in [8]; 96.6% in assay [9]; 83.2% in [10]; 92.7% in assay [11]; 110% in [12]. For the same compound, the growth in assay [13] is 112%; in assay [14] it was 91.8%; in assay [15], 94.3%; in [16] it was 97.5%; in [17], 104%; in assay [18] it was 110%.
As for `O=C(NO)c1ccc(Cn2ccc3c(Nc4ccccc4)ncnc32)cc1`, the growth is 11.9% in assay [1]; 20.3% in assay [2]; -21.4% (active) in assay [3]; 0.443% (active) in assay [4]; 38.7% in assay [5]; -7.35% (active) in [6]. The growth in [7] was -30.8% (active); in [19], 19.7%; in assay [8], 9.25% (active); in [10] it was -8.19% (active); in assay [11] it was 27.4%; in assay [12], 9.97% (active). For the same compound, the growth in [13] is -61.8% (active); in assay [14], 14%; in [16], -30.1% (active); in [17], 12.1%; in [18] it was -5.25% (active).
`C=C[C@@]12CN3CC[C@]1(O)[C@@](C(=O)OC)(CO2)c1[nH]c2ccccc2c1C3`: the growth in assay [1] is 75.5%; in [2], 46.9%; in [3] it was 62.8%; in assay [4], 49.2%; in [5], 62.3%; in assay [6] it was 115%. Besides, the growth in assay [19] was 61.6%; in [8], 80.5%; in [9] it was 49.1%; in assay [10], 40.8%; in assay [11] it was 38.4%; in [12], 32.7%. The growth was 55% in assay [13]; 42.6% in assay [14]; 57.9% in assay [15]; 89.4% in assay [16]; 78% in assay [17].
Turning to `CN1CCO/C1=C(/NC(=O)c1ccc(Cl)cc1)[P+](c1ccccc1)(c1ccccc1)c1ccccc1`, the growth in assay [1] is 80.9%; in [2] it was 24.8%; in [3], 89%; in [4] it was 92.1%; in assay [5], 83.3%; in assay [6], 106%. The growth in assay [7] was 59.4%; in assay [8], 93.7%; in assay [9] it was 103%; in [10], 66%; in [11], 90.1%; in assay [12], 66.7%. The growth was 97.1% in assay [13]; 62.9% in [14]; 45.9% in [15]; 89.1% in assay [16]; 64.5% in assay [17].
Regarding `Cc1ccc(-c2ccc(SCC(=O)Nc3ccc(S(N)(=O)=O)cc3Br)nn2)cc1`, the growth in [1] was 75.3%; in assay [2] it was 67.8%; in [3], -29.8% (active); in assay [4], 42%; in assay [5], 19.5%; in [6], 101%. Besides, the growth in assay [7] is 45.1%; in assay [8], 31.9%; in assay [9], 65%; in assay [10], 35.2%; in [11], 14.2%; in [12] it was 61.9%. Besides, the growth in [13] is 60%; in assay [14] it was 32.4%; in assay [15], -7.84% (active); in [16] it was 39.4%; in [18] it was -21.3% (active).
On to `COc1cc(/C=C/C(=O)c2ccc(NC(=O)CSc3nnc(-c4c[nH]c5ccccc45)n3-c3ccccc3)cc2)cc(OC)c1OC`, for which the growth in [1] is 35.3%; in assay [2], 6.57% (active); in assay [3] it was 50.1%; in assay [4] it was 108%; in [5], 93%; in assay [6] it was 121%. For the same compound, the growth was 48.8% in assay [7]; 93.2% in assay [8]; 96.1% in [9]; 69.6% in [10]; 54.9% in assay [11]; 34.1% in [12]. Also, the growth in assay [13] was 25.4%; in [14], 10%; in [15], -30.2% (active); in assay [16], 23.8%; in assay [17], 48.8%; in assay [18] it was 37%.
In the case of `CN1C(=O)N(C)C2SC(N/N=C/c3cccs3)=NC21` (stereo not given), the growth in assay [1] is 13.4%; in [2], 51.9%; in assay [3] it was 34.4%; in [4], 42.5%; in [5], 57.9%; in assay [6], 40.7%. The growth in [7] was 36.7%; in [19], -54% (active); in [8] it was 25.3%; in assay [10] it was 21.7%; in assay [12], -37.6% (active); in assay [13] it was 15.4%. Also, the growth in [14] was 13.3%; in [15] it was 28.2%; in assay [16], 54.2%; in assay [17], 16.1%; in [18], -22.8% (active).

Values taken from PubChem BioAssay (NCI).
